In PubChem BioAssay (NCI):
This is part of a sample that, as a whole, favours compounds with a hit. Of some 83,000 tested, about 20% had one in any assay.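 Step 1: grow cells in 96-well plates. Step 2: add test compound at a single concentration. Step 3: incubate 48 h. Step 4: record percent growth.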 A number with no mark means an inactive call. The source made the active and inactive calls. How the source made its calls: active means growth percent below 10; inactive means the rest.

What was measured:
Assay in all cases: NCI-60 one-dose screen, 48 h (100 = growth as untreated, 0 = no growth, -100 = all killed)
Conditions in all cases: 10 µM unless noted
SK-MEL-2 melanoma = tested on: SK-MEL-2 melanoma
EKVX NSCLC = tested on: EKVX NSCLC
SN12C renal = tested on: SN12C renal
UO-31 renal = tested on: UO-31 renal
TK-10 renal = tested on: TK-10 renal
ACHN renal = tested on: ACHN renal
CAKI-1 renal = tested on: CAKI-1 renal
A498 renal = tested on: A498 renal
CCRF-CEM leukemia = tested on: CCRF-CEM leukemia
MOLT-4 leukemia = tested on: MOLT-4 leukemia

Row | SMILES | growth (SK-MEL-2 melanoma) | growth (EKVX NSCLC) | growth (SN12C renal) | growth (UO-31 renal) | growth (TK-10 renal) | growth (ACHN renal) | growth (CAKI-1 renal) | growth (A498 renal) | growth (CCRF-CEM leukemia) | growth (MOLT-4 leukemia)
1 | Cc1c2ccccc2nc2c1ccc1cccnc12 | 95.5% | 62.7% | 88.7% | 83.9% | 96.1% | 97.3% | 77% | 80.2% | 77.8% | 68.3%
2 | Cc1ncc(C(=O)Nc2ccc(CN3CCN(C)CC3)c(C(F)(F)F)c2)cc1C#Cc1cnc(N)c2cnccc12 | -85.3% (active) | 21.5% | 11.7% | -30.1% (active) | -22.6% (active) | -21.6% (active) | -91.5% (active) | -90.5% (active) | 10.3% | 13%
3 | COc1cc2oc(-c3cccc(NC(=O)c4ccc5c(c4)OCO5)c3)cc(=O)c2c(OC)c1OC | 62.4% | 83.2% | 42.1% | 24.2% | 61.6% | 47.8% | 77.1% | 61.1% | -11.9% (active) | 2.9% (active)
4 | CCOC(=O)c1cn2ncnc(Oc3ccc(NC(=O)NC4CC4)c(F)c3)c2c1C | 114% | 96.3% | 95.1% | 70.6% | 119% | 93.5% | 102% | 54.2% | 90.9% | 104%
5 | C=CC(=O)N1CCN(c2ccc3cccc(NC(=O)c4cnc(C)cn4)c3n2)CC1 | 29.7% | 66.6% | 9.63% (active) | 0.645% (active) | 23.2% | 5.43% (active) | 4.05% (active) | -12.7% (active) | 32.1% | 35.7%
6 | O=C(CN1C(=O)NC2NC(=O)NC21)N/N=C/c1ccc(Cl)cc1Cl (stereo not given) | 113% | 101% | 104% | 84.3% | 101% | 105% | 88.2% | 112% | 107% | 105%
7 | CC(C)C[C@@H](C(=O)N[C@H](C(=O)OC1CCCC1)c1ccccc1)[C@H](O)C(=O)NO | 33.2% | 67.5% | 86.5% | 50.8% | 70.4% | 85.9% | 76.2% | 40.7% | 67.8% | 63.4%
8 | CC/C=C\C/C=C/C=C1/C(=O)C=C[C@@H]1C/C=C\CCCC(=O)OC | 92.6% | 99.4% | -8.45% (active) | 28.2% | 31.6% | 14.1% | 29.7% | 109% | 1.18% (active) | 5.5% (active)
9 | CCOC(=O)c1c(NC(=O)c2ccc(C(C)(C)C)cc2)sc2cc(O)ccc12 | 112% | 94.9% | 99.6% | 70.4% | 129% | 97.5% | 85.9% | 88.8% | 80.1% | 82.3%
10 | CCCNc1nc2ccccc2c2c(=O)c3cccc(Cl)c3sc12 | 102% | 85.1% | 105% | 66.9% | 129% | 92.7% | 71.7% | 124% | 92.2% | 93.9%
11 | C[N+](C)(C/C=C/c1ccccc1)Cc1ccccc1 | 93.7% | 92.7% | 101% | 82.4% | 96.3% | 99.4% | 97.2% | 94.6% | 149% | 103%
12 | COc1cccc(/C=C/C(=O)c2cc3c(N)c(C(=O)Nc4ccccc4C)sc3nc2C)c1 | 27.3% | 91.7% | 13.9% | 38.5% | 74.1% | 56.1% | 32.2% | 75.7% | 9.22% (active) | 32.6%
13 | CC(/C=C1\SC(=S)N(CC(=O)NC(Cc2c[nH]c3ccccc23)C(=O)O)C1=O)=C\c1ccccc1 (stereo not given) | 110% | 98.5% | 95% | 63.9% | 122% | 96.5% | 87% | 107% | 104% | 104%
14 | COc1ccc(C2=Nc3c/c(=C\c4c(O)[nH]c5cc(Cl)ccc45)ccc3=N2)cc1 | 54.4% | 80.7% | 96.5% | 58.6% | 114% | 76.9% | 75.9% | 68.5% | 54.8% | 83.9%
15 | Cn1c(=O)c2c(nc(NC3=NS(=O)(=O)c4ccccc43)n2Cc2ccccc2)n(C)c1=O | 99.7% | 91.5% | 93% | 81.2% | 143% | 97.5% | 83.7% | 60.4% | 104% | 106%
16 | O=C1/C(=C/c2ccccc2[N+](=O)[O-])COc2ccc(O)cc21 | 57.1% | 54.7% | -17.2% (active) | -68.7% (active) | 27.4% | -13.5% (active) | -15.3% (active) | 85.8% | 0.864% (active) | 4.74% (active)
17 | C#CC#CC#CC#CC#CC#CC#CC#CC[C@H]1OC[C@@H](COC(=O)O[C@@H](C(=O)O[C@H]2C[C@@]3(O)[C@@H](OC(=O)c4ccccc4)[C@@H]4[C@]5(OC(C)=O)CO[C@@H]5C[C@H](O)[C@@]4(C)C(=O)[C@H](OC(C)=O)C(=C2C)C3(C)C)[C@@H](NC(=O)c2ccccc2)c2ccccc2)O1 | 76.2% | 75.4% | 50.2% | 102% | 86.5% | 89.9% | 79.6% | 45.4% | 36.2% | 42.5%
18 | CN1CCN(CCCOC(=O)c2c3c(n4ccccc24)C(=O)c2ncccc2C3=O)CC1 | -52.7% (active) | 37.7% | -66.3% (active) | -80.9% (active) | 3.81% (active) | -53.6% (active) | 0.119% (active) | 38.3% | -16.3% (active) | -2.53% (active)
19 | CN(C)c1ccc(/C=C/C(=O)c2ccc(Nc3nc(Nc4ccc(F)cc4)nc(Nc4ccc(Cl)cc4)n3)cc2)cc1 | 52.6% | 67.2% | 101% | 59.2% | 97.9% | 75.3% | 70.9% | 83.4% | 4.13% (active) | -3.06% (active)
20 | O=C(O)CCCc1cnc2c3sccc3nc(SCc3c(Cl)cccc3Cl)n12 | 20.6% | 63% | 57.2% | 49% | 65.3% | 61.1% | 42.2% | 46.1% | 31.2% | 50.5%
21 | CC(=O)N/C(=C1/OC(C(O)C(O)C(O)CO)CN1C)[P+](c1ccccc1)(c1ccccc1)c1ccccc1 (stereo not given) | 99.5% | 90.3% | 96.2% | 79.4% | 104% | 100% | 90.6% | 120% | 97.1% | 102%
22 | CO[C@H](C(=O)[C@@H](O)[C@@H](C)O)[C@@H]1Cc2cc3cc(O[C@H]4C[C@@H](O[C@H]5C[C@@H](O)[C@H](O)C(C)O5)[C@H](O)C(C)O4)c(C)c(O)c3c(O)c2C(=O)[C@H]1O[C@H]1C[C@@H](O[C@H]2C[C@@H](O[C@H]3C[C@@H](OC)[C@H](O)C(C)O3)[C@@H](O)C(C)O2)C(O)(O)C(C)O1 (stereo not given in full) | -79.2% (active) | 18% | 8.08% (active) | 3.17% (active) | 12.1% | 0.683% (active) | 6.9% (active) | -35.7% (active) | 34.2% | 18%
23 | COc1cc2c(/C=C3\C(=O)Nc4ccccc43)c(C(=O)O)[nH]c2cc1C | 101% | 89.2% | 99.7% | 55% | 134% | 90.5% | 94.8% | 136% | 88.7% | 84%
24 | COC(=O)/C(CCC=C(C)C)=C1\[C@@H](OC(C)=O)C[C@@]2(C)[C@H]1CC(=O)[C@H]1[C@@]3(C)CCC(N4CCCC4)[C@@H](C)[C@@H]3CC[C@@]12C (stereo not given in full) | 105% | 91.9% | 89% | 70.2% | 102% | 104% | 106% | 105% | 78.2% | 9.72% (active)
25 | O=C(c1ccc(F)c(Cl)c1)N1c2ccccc2Sc2ccccc21 | 65.2% | 74.1% | 99.2% | 72.9% | 85.2% | 104% | 53.4% | 61.7% | 58.4% | 44.1%
